This is an account of results in PubChem BioAssay (NCI).

The panel holds about 83,000 compounds, 20% with a hit somewhere; the sample as a whole holds those more often.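 In brief: 96-well plates, 48 h treatment, single concentration, percent growth endpoint.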 Values without a mark were called inactive. The source made the active and inactive calls. The calls were made as follows: active = growth percent below 10; inactive = the rest.

Among the test systems are NCI-H23 lung; NCI-H226 lung; NCI-H322M lung; HOP-62 NSCLC; NCI-H460 lung; HOP-92 NSCLC; NCI-H522 lung; A549/ATCC NSCLC; 786-0 renal; COLO 205 colon; DU-145 prostate; K-562 leukemia; MALME-3M melanoma; MDA-MB-231 breast; RXF 393 renal; SF-268 CNS; SF-295 CNS; SF-539 CNS; UACC-257 melanoma; M14 melanoma.
Experiment in all cases: NCI-60 one-dose screen, 48 h (100 = growth as untreated, 0 = no growth, -100 = all killed)
Common to all, as to details: 10 µM unless noted

Take `COc1cc2nc(-c3ccc(Cl)cc3)cc(OCCCN3CCOCC3)c2cc1OC`: the growth is 73.3% in the experiment on NCI-H23 lung; -7.3% (active) in the experiment on NCI-H226 lung; 57.4% with NCI-H322M lung; 60.1% in the experiment on HOP-62 NSCLC; 21.6% in the experiment with NCI-H460 lung; 19.3% with HOP-92 NSCLC. Besides, the growth is 21.6% in the experiment on NCI-H522 lung; 29.9% in the experiment with A549/ATCC NSCLC; 67.5% in the experiment on 786-0 renal; 25.7% in the experiment with COLO 205 colon; 43.8% in the experiment with DU-145 prostate; 10.3% in the experiment with K-562 leukemia. Also, the growth in the experiment with MALME-3M melanoma is 64.9%; in the experiment on MDA-MB-231 breast, 27.2%; in the experiment on RXF 393 renal, 28.7%; with SF-268 CNS it was 63.2%; in the experiment on SF-295 CNS, -39% (active); in the experiment on SF-539 CNS it was 64.1%. The growth in the experiment on UACC-257 melanoma is 1.42% (active); in the experiment on M14 melanoma it was -37.9% (active).
In the case of `NC(=NCCCOc1ccc(F)cc1)Nc1ccc(Cl)cc1`, the growth is 46% in the experiment on NCI-H23 lung; 65.7% in the experiment on NCI-H226 lung; 60.1% in the experiment on NCI-H322M lung; 46.6% in the experiment on HOP-62 NSCLC; 84.2% with NCI-H460 lung; 60.7% in the experiment with HOP-92 NSCLC. For the same compound, the growth is 76.5% with NCI-H522 lung; 53% in the experiment on A549/ATCC NSCLC; 71.4% in the experiment with 786-0 renal; -69.6% (active) with COLO 205 colon; 25% in the experiment on DU-145 prostate; 64.7% in the experiment on K-562 leukemia. Besides, the growth in the experiment with MALME-3M melanoma is 54.6%; with MDA-MB-231 breast it was 53.7%; in the experiment with RXF 393 renal, 73.6%; in the experiment on SF-268 CNS it was 49.9%; with SF-295 CNS, 47.5%; with SF-539 CNS, 59.7%. Besides, the growth is 13.4% in the experiment on UACC-257 melanoma and 52.7% in the experiment on M14 melanoma.
Take `CCN1CCN(CCNc2nccc(-c3c(-c4cccc(OC)c4)nc4occn34)n2)S1(=O)=O`: the growth in the experiment with NCI-H23 lung was 105%; in the experiment with NCI-H226 lung, 92.2%; with NCI-H322M lung, 111%; with HOP-62 NSCLC it was 129%; in the experiment with NCI-H460 lung, 96.7%; in the experiment on HOP-92 NSCLC, 84.5%. Besides, the growth with NCI-H522 lung was 89.5%; with A549/ATCC NSCLC it was 101%; in the experiment on 786-0 renal it was 113%; in the experiment with COLO 205 colon, 42.6%; in the experiment on DU-145 prostate, 104%; with K-562 leukemia it was 7.02% (active). The growth is 6.12% (active) with MALME-3M melanoma; 87.7% in the experiment on MDA-MB-231 breast; 94.4% in the experiment with RXF 393 renal; 102% in the experiment on SF-268 CNS; 101% with SF-295 CNS; 104% with SF-539 CNS. Moreover, the growth with UACC-257 melanoma is 52.7%; in the experiment with M14 melanoma, 40%.
`CCN(CC)CCn1c(=O)c2cc(OC)c(OC)cc2c2ccc3cc4c(cc3c21)OCO4`: the growth with NCI-H23 lung is 19.5%; in the experiment on NCI-H226 lung, 1.83% (active); in the experiment with NCI-H322M lung it was 41%; in the experiment with HOP-62 NSCLC, 21.9%; with NCI-H460 lung, 6.21% (active); in the experiment with HOP-92 NSCLC, 52.6%. Besides, the growth with NCI-H522 lung is 34.9%; with A549/ATCC NSCLC, 39.4%; in the experiment with 786-0 renal, 11.4%; in the experiment on COLO 205 colon, 30.2%; in the experiment with DU-145 prostate, 24.1%; in the experiment with K-562 leukemia, 33.4%. Moreover, the growth in the experiment with MALME-3M melanoma was 17.2%; with MDA-MB-231 breast, 54.8%; with RXF 393 renal it was 8.86% (active); in the experiment on SF-268 CNS, 35.6%; in the experiment on SF-295 CNS it was 24.5%; with SF-539 CNS, -7.07% (active). Besides, the growth with UACC-257 melanoma is 41.3%; with M14 melanoma, 10.6%.
In the case of `C=C1C(=O)O[C@H]2[C@H]1CC/C(COC(=O)NCC(C)c1ccc(CC(C)C)cc1)=C\CC[C@@]1(C)O[C@@H]21` (stereo not given in full), the growth in the experiment on NCI-H23 lung was 30.7%; in the experiment on NCI-H226 lung, 61.4%; in the experiment with NCI-H322M lung, 87%; in the experiment with HOP-62 NSCLC, 82.2%; in the experiment on NCI-H460 lung it was 19.7%; in the experiment with HOP-92 NSCLC, -33.3% (active). Moreover, the growth is -64.1% (active) with NCI-H522 lung; 73% in the experiment with A549/ATCC NSCLC; -87.7% (active) in the experiment with 786-0 renal; -50.3% (active) in the experiment with COLO 205 colon; 16.4% with DU-145 prostate; -18.2% (active) in the experiment with K-562 leukemia. Also, the growth is -62.7% (active) with MALME-3M melanoma; -62.8% (active) in the experiment on MDA-MB-231 breast; -73.7% (active) in the experiment on RXF 393 renal; -17.1% (active) in the experiment with SF-268 CNS; 83.4% in the experiment on SF-295 CNS; -77% (active) in the experiment with SF-539 CNS. In addition, the growth with UACC-257 melanoma was 56.1%; in the experiment with M14 melanoma it was -29.8% (active).
For the compound `C=C1C(=O)O[C@H]2[C@H]1CC/C(CNC(=O)CCc1ccc(OC)cc1)=C\CC[C@@]1(C)O[C@@H]21`, the growth with NCI-H23 lung is 85.3%; in the experiment with NCI-H226 lung, 89.9%; in the experiment with NCI-H322M lung it was 91.4%; in the experiment with HOP-62 NSCLC, 83.6%; with NCI-H460 lung, 90.4%; with HOP-92 NSCLC it was 19.8%. For the same compound, the growth is 20.2% in the experiment with NCI-H522 lung; 81.7% in the experiment on A549/ATCC NSCLC; 34% in the experiment on 786-0 renal; 15.1% with COLO 205 colon; 24.2% with DU-145 prostate; 19.4% with K-562 leukemia. In addition, the growth in the experiment on MALME-3M melanoma is 69.2%; in the experiment on MDA-MB-231 breast, 65.8%; in the experiment on RXF 393 renal, 44.6%; with SF-268 CNS, 79.5%; in the experiment with SF-295 CNS it was 91.9%; in the experiment with SF-539 CNS, 31.1%. For the same compound, the growth with UACC-257 melanoma was 53.1%; in the experiment on M14 melanoma, 42.5%.
`O=C(/C=C/c1ccc[nH]1)c1ccc(-n2ccc(C(F)(F)F)n2)c(F)c1`: the growth is 88.7% in the experiment on NCI-H23 lung; 84% with NCI-H226 lung; 85.1% in the experiment with NCI-H322M lung; 103% with HOP-62 NSCLC; 100% in the experiment with NCI-H460 lung; 92.4% in the experiment with HOP-92 NSCLC. Moreover, the growth with NCI-H522 lung was 69.5%; in the experiment with A549/ATCC NSCLC, 87.4%; with 786-0 renal, 91.8%; in the experiment on COLO 205 colon, 119%; in the experiment with DU-145 prostate it was 99.8%; in the experiment with K-562 leukemia, 77.4%. Besides, the growth is 84.6% in the experiment with MALME-3M melanoma; 87.1% in the experiment on MDA-MB-231 breast; 91.1% with RXF 393 renal; 93.6% with SF-268 CNS; 90.2% in the experiment on SF-295 CNS; 69.7% in the experiment on SF-539 CNS. In addition, the results for the growth in the experiment with UACC-257 melanoma and in the experiment with M14 melanoma were 99.7% and 94.3%, respectively.
